{"source": "PubChem BioAssay (NCI)", "note": "About 79,000 compounds went through this panel and 15% of them were active in at least one assay; those are over-represented in the sample as a whole. Unmarked numbers belong to inactive results. The source made the active and inactive calls. No stated cut-off is given here; in the data, active means growth inhibition above about 70%; inactive means the rest."}
{"assay": "NCI Yeast Anticancer Drug Screen. Data for the bub3 strain (AID 167)", "conditions": "S. cerevisiae bub3 mutant strain, at 50.0 µM (retest, dose inferred, filed as 5.0), active compounds read high", "outline": "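Steps: expose the mutant yeast strain to compound; grow alongside vehicle-treated cultures; measure growth; express inhibition against the vehicle cultures.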"}
{"compound": "COc1ccc(N=Cc2cc(Br)cc(Br)c2O)cc1.COc1ccc(N=Cc2cc(Br)cc(Br)c2O)cc1.[Co]", "growth inhibition": "59%"}
{"compound": "O=C(/C=C/C(=O)N1CCCC1)N1CCCC1", "growth inhibition": "6%"}
{"compound": "O=S(c1ccccc1)c1c(Cl)c(Cl)nc(Cl)c1Cl", "note": "(centres undefined)", "growth inhibition": "99% (active)"}
{"compound": "CSc1nc(N)c2cnn(C3OC(CO)C(O)C3O)c2n1", "note": "(centres undefined)", "growth inhibition": "80% (active)"}
{"compound": "COc1cccc(C=O)c1O", "growth inhibition": "0%"}
{"compound": "Cn1c(=O)c2c(ncn2CCCCOc2ccc3c(c2)[n+]([O-])nc(N)[n+]3[O-])n(C)c1=O", "growth inhibition": "63%"}
{"compound": "Cn1ncc2c(Nc3cccc(Cl)c3)nc(Nc3cccc(Cl)c3)nc21", "growth inhibition": "98% (active)"}
{"compound": "Cc1cc(C)n2nc(N)c(C#N)c2c1C#N", "growth inhibition": "-3%"}
{"compound": "COc1ccc(C2c3cc4c(cc3OC(O)C2C)OCO4)cc1", "note": "(centres undefined)", "growth inhibition": "67%"}
{"compound": "Nc1ccccc1[S][Sn]([c]1ccccc1)([c]1ccccc1)[c]1ccccc1", "growth inhibition": "99% (active)"}
{"compound": "Cn1c(Sc2ccc(-c3cccnc3)n2C)ccc1-c1cccnc1", "growth inhibition": "96% (active)"}
{"compound": "Nc1nnc(-c2cc(=O)c3cc(Cl)ccc3o2)s1", "growth inhibition": "11%"}
{"compound": "COc1ccc(CNc2nc3cc(C(F)(F)F)ccc3nc2C)cc1OC", "growth inhibition": "18%"}
{"compound": "CC(=O)OCC1CC2OC2CC1C", "note": "(centres undefined)", "growth inhibition": "19%"}
{"compound": "CCCCN(CCCC)CC(O)c1cc(-c2ccc(Cl)cc2)nc2cc(C)ccc12", "note": "(centres undefined)", "growth inhibition": "97% (active)"}
{"compound": "NC(=S)n1nc(-c2ccccc2)c(N=Nc2ccccc2Cl)c1-c1ccccc1", "growth inhibition": "92% (active)"}
{"compound": "CCCCCCCCCCCCN(CCO)CCO", "growth inhibition": "98% (active)"}
{"compound": "CC(C)CCSc1ncnc2nc[nH]c12", "growth inhibition": "8%"}
{"compound": "O=C(c1ccccc1)c1cccc2ccccc12", "growth inhibition": "27%"}
{"compound": "O=C1C(c2c[nH]c3ccccc23)=Nc2ccc(Br)cc21", "growth inhibition": "53%"}
{"compound": "COc1cccc(CCCNC(=O)Cc2ccccc2CO)c1", "growth inhibition": "14%"}
{"compound": "C/C(=N\\NC(=S)N1CCN(C2CCCCC2)CC1)c1ccccn1", "growth inhibition": "51%"}
{"compound": "CN(C)CCOC(=O)C1(CCC2CCCCC2)CCCCC1", "growth inhibition": "32%"}
{"compound": "O=c1c(Cl)cc2nc3ccccc3sc-2c1Cl", "growth inhibition": "85% (active)"}
{"compound": "COc1ccc2nc(NC(=O)Nc3c(Cl)cccc3Cl)sc2c1", "growth inhibition": "99% (active)"}
{"compound": "Cc1c[nH]c2nc(C)n(-c3ccccc3)c(=N)c12", "growth inhibition": "-3%"}
{"compound": "O=C(C1=NNC(c2ccccc2)C1C(=O)c1ccccc1)c1ccccc1", "note": "(centres undefined)", "growth inhibition": "86% (active)"}
{"compound": "CCOC(=O)N1CCN(C=S)CC1", "growth inhibition": "31%"}
{"compound": "COC(=O)N(C[C@@H]1C=CCCC1)c1ccccc1I", "growth inhibition": "74% (active)"}
{"compound": "N=c1ccc2c(c1)[nH]c1c3ccccc3[nH]c3cccc2c31", "growth inhibition": "98% (active)"}
{"compound": "CC1(C)[C@H]2CC[C@]1(C)[C@H](OC(=O)NNC(=O)O[C@@H]1C[C@@H]3CC[C@@]1(C)C3(C)C)C2", "growth inhibition": "51%"}
{"compound": "N#CC1(C#N)C(C#N)(C#N)C12CCCCCC2", "growth inhibition": "83% (active)"}
{"compound": "CCOP(=O)(OCC)OC1c2[nH]ccc2-c2cc(C(=O)OC)[nH]c2C1OC", "note": "(centres undefined)", "growth inhibition": "-2%"}
{"compound": "O=[N+]([O-])/C(=C\\c1cccs1)c1ccccc1", "growth inhibition": "99% (active)"}
{"compound": "Cc1ccccc1NC(=O)C(=O)C(C#N)c1c(Cl)cccc1Cl", "note": "(centres undefined)", "growth inhibition": "25%"}
{"compound": "O=C1c2c(F)c(F)c(F)c(F)c2SC2=NCCN12", "growth inhibition": "99% (active)"}
{"compound": "CCCC(C)OC(=O)Nc1cccc(Cl)c1", "note": "(centres undefined)", "growth inhibition": "1%"}
{"compound": "Nc1nc(SCc2ccccc2)c2ncn(CCCl)c2n1", "growth inhibition": "-7%"}
{"compound": "CCCCOC(=O)c1nc(N(CC2CCCCC2)C(=O)NC)sc1NC(=O)NC", "growth inhibition": "95% (active)"}
